20 molecules from PubChem BioAssay (NCI) can be followed below.

Where “and” joins values, the source holds several entries; their conditions need not be identical. Equal values may be shown once. This is part of a sample that, as a whole, favours compounds with a hit. Of some 83,000 tested, about 20% had one in any assay.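 Growth was measured after 48 h exposure to one concentration of compound in 96-well plates. Values under 10 count as active.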 Unmarked numbers belong to inactive results. Calls of active or inactive are those of the source.

Some test systems named below: T-47D breast; BT-549 breast; MDA-MB-435 melanoma; SW-620 colon; MCF7 breast; HCT-116 colon; HCC-2998 colon; KM12 colon; MDA-MB-468 breast.
What all share (experiment): NCI-60 one-dose screen, 48 h (100 = growth as untreated, 0 = no growth, -100 = all killed)
Holding throughout (conditions): 10 µM unless noted

On to `CCc1ccccc1-c1nc(CN[C@@H]2C[C@@H]3C[C@H]([C@H]2C)C3(C)C)c(C)o1`, for which the growth was -60.3% (active) with T-47D breast; -89.7% (active) in the assay with BT-549 breast; -79.5% (active) with MDA-MB-435 melanoma; -43.5% (active) with SW-620 colon; -84.4% (active) with MCF7 breast; -82.4% (active) with HCT-116 colon. Besides, the growth with HCC-2998 colon is -83.9% (active); with KM12 colon, -87.4% (active); in the assay with MDA-MB-468 breast, -83.4% (active).

Take `COc1cc(CNC(=O)C[C@H](C)CCC=C(C)C)ccc1OCc1cn(-c2cccc(C(F)(F)F)c2)nn1`: the growth in the assay on T-47D breast was 32.4%; in the assay with BT-549 breast it was 92.3%; in the assay with MDA-MB-435 melanoma, 74.9%; with SW-620 colon it was 38.7%; in the assay with MCF7 breast it was 56.8%; in the assay with HCT-116 colon, 12.5%. Moreover, the growth was 111% with HCC-2998 colon, 85% with KM12 colon and 64.9% in the assay on MDA-MB-468 breast.

As for `N#C/C(=C/c1ccc([N+](=O)[O-])cc1)c1nnc(NC(=O)c2ccc(-n3c(=O)[nH]c4ccccc4c3=O)cc2)s1`, the growth is 85.8% in the assay with T-47D breast; 107% with BT-549 breast; 105% in the assay with MDA-MB-435 melanoma; 100% in the assay on SW-620 colon; 84.9% in the assay on MCF7 breast; 94.8% with HCT-116 colon. For the same molecule, the growth is 108% with HCC-2998 colon, 90.8% in the assay on KM12 colon and 98.5% with MDA-MB-468 breast.

Regarding `N/C(=N\c1nc2ccc([N+](=O)[O-])cc2s1)NC(=O)Nc1ccccc1Cl`, the growth in the assay with T-47D breast was 26.2%; with BT-549 breast, 25.9%; with MDA-MB-435 melanoma, 5.83% (active); in the assay on SW-620 colon it was 21.4%; with MCF7 breast, 36.5%; with HCT-116 colon it was -2.76% (active). Further, the growth was 86.6% in the assay with HCC-2998 colon, 38.6% with KM12 colon and 0% (active) with MDA-MB-468 breast.

Regarding `NCCCCn1c(SCCc2c[nH]c3ccccc23)nnc1-c1ccc2ccccc2n1`, the growth was -63.4% (active) with T-47D breast; 54.5% in the assay with BT-549 breast; -75% (active) with MDA-MB-435 melanoma; -73.1% (active) with SW-620 colon; -88.8% (active) in the assay on MCF7 breast; -94.1% (active) with HCT-116 colon. Also, the growth in the assay with HCC-2998 colon is -90.2% (active); in the assay with KM12 colon, 13.1%; with MDA-MB-468 breast it was -87.1% (active).

With `COc1ccccc1Nc1nnc(-c2c[nH]c3ccccc23)o1`, the growth is 16.6% in the assay on T-47D breast; 39.7% in the assay on BT-549 breast; -40.8% (active) with MDA-MB-435 melanoma; 40.9% with SW-620 colon; 10.6% with MCF7 breast; 12.5% with HCT-116 colon. In addition, the growth in the assay with HCC-2998 colon was 7.55% (active); with KM12 colon, 2.26% (active); with MDA-MB-468 breast, -25.4% (active).

`Cn1cc(-c2cc3nc(-c4cn(C)c5ncccc45)cc(N)n3n2)c2cc(F)ccc21`: the growth was 37.8% with T-47D breast; 35.4% in the assay with BT-549 breast; 83.1% in the assay with MDA-MB-435 melanoma; 61% in the assay with SW-620 colon; 68.2% in the assay on MCF7 breast; 10.2% in the assay with HCT-116 colon. Moreover, the growth was 39.8% with HCC-2998 colon, 61.8% in the assay with KM12 colon and 7.65% (active) with MDA-MB-468 breast.

As for `COc1ccc(N=Nc2c(N)nn3c(N)c(C#N)c(-c4ccc(F)cc4)nc23)cc1`, the growth with T-47D breast is 55.7%; with BT-549 breast, 49.3%; in the assay with MDA-MB-435 melanoma it was 86.2%; with SW-620 colon it was 88.6%; in the assay with MCF7 breast, 57.1%; in the assay on HCT-116 colon, 46.4%. The growth in the assay with HCC-2998 colon is 66.7%; in the assay on KM12 colon it was 56.7%; with MDA-MB-468 breast it was 46.7%.

Turning to `COc1cc(C2C(C(=O)OCc3ccccc3)=C(C)Nc3nc4ccccc4n32)cc(OC)c1OC` (stereo not given), the growth with T-47D breast is 55.6%; in the assay with BT-549 breast, 14.2%; in the assay with MDA-MB-435 melanoma it was -34.7% (active); in the assay on SW-620 colon it was 31.4%; in the assay on MCF7 breast, 7.08% (active); with HCT-116 colon, 2.8% (active). For the same molecule, the growth in the assay with HCC-2998 colon is 27.8%; in the assay on KM12 colon it was 38%; in the assay on MDA-MB-468 breast, -38% (active).

`COc1cc2cc(C(=O)N3C[C@@H](CCl)c4c3cc(OC(=O)N(C)CCSSCCN3CCOCC3)c3ccccc43)[nH]c2c(OC)c1OC`: the growth was -6.52% (active) in the assay on T-47D breast; -58.5% (active) in the assay on BT-549 breast; -41.2% (active) in the assay on MDA-MB-435 melanoma; 6.21% (active) with SW-620 colon; -33.5% (active) in the assay on MCF7 breast; -12.9% (active) in the assay on HCT-116 colon. The growth was -58.7% (active) in the assay on HCC-2998 colon, -31.1% (active) in the assay on KM12 colon and -77.3% (active) in the assay with MDA-MB-468 breast.

On to `COC(=O)c1c(C(=O)OC)c2c3ccccc3c3ccccc3n2c1C(=O)C(C)(C)C`, for which the growth was 46.4% in the assay on T-47D breast; 62.5% in the assay with BT-549 breast; 83.2% in the assay on MDA-MB-435 melanoma; 100% with SW-620 colon; 73% with MCF7 breast; 59% with HCT-116 colon. The growth in the assay on HCC-2998 colon was 85.6%; in the assay on KM12 colon, 62.5%; in the assay on MDA-MB-468 breast it was 54.1%.

As to `N#CC1=C(c2cccs2)Nc2c(c(-c3ccccc3)nn2-c2ccccc2)C12C(=O)Nc1ccccc12` (stereo not given), the growth with T-47D breast is 17.3%; in the assay on BT-549 breast, -41.8% (active); in the assay with MDA-MB-435 melanoma, 28.3%; in the assay on SW-620 colon it was 8.74% (active); in the assay on MCF7 breast it was 31.4%; with HCT-116 colon, 5.53% (active). Besides, the values for the growth with HCC-2998 colon, in the assay with KM12 colon and with MDA-MB-468 breast were 38.1%, 9.03% (active) and -9.71% (active), respectively.

With `CC1=C(C(=O)OCc2ccccc2)C(c2ccc(N(C)C)cc2)n2c(nc3ccccc32)N1` (stereo not given), the growth in the assay with T-47D breast was 84.6%; in the assay on BT-549 breast, 82.8%; in the assay with MDA-MB-435 melanoma, 29.4%; with SW-620 colon, 103%; in the assay on MCF7 breast, 65.2%; with HCT-116 colon it was 87.7%. Further, the growth was 90.8% in the assay on HCC-2998 colon, 73.4% with KM12 colon and 69.8% with MDA-MB-468 breast.

With `O=C(Cn1c(-c2ccccc2)nc2ccccc21)N=Nc1c(O)[nH]c2ccc(Cl)cc12`, the growth is -29.8% (active) in the assay on T-47D breast; -53% (active) with BT-549 breast; 2.53% (active) in the assay with MDA-MB-435 melanoma; 23% with SW-620 colon; 9.49% (active) with MCF7 breast; -23.7% (active) in the assay with HCT-116 colon. Also, the growth in the assay with HCC-2998 colon is 19.5%; in the assay on KM12 colon it was 32.2%; in the assay on MDA-MB-468 breast it was -18.9% (active).

Regarding `CC(=O)c1c2c(c3ccc4c5ccccc5ccc4n13)C(=O)c1ccccc1C2=O`, the growth in the assay with T-47D breast was 92.5%; in the assay with BT-549 breast it was 113%; in the assay on MDA-MB-435 melanoma, 98.3%; in the assay on SW-620 colon it was 107%; in the assay with MCF7 breast, 58%; in the assay on HCT-116 colon, 102%. Also, the growth in the assay on HCC-2998 colon was 94.3%; in the assay with KM12 colon, 85.8%; with MDA-MB-468 breast, 84.2%.

Consider `COc1cc(/C=N/NC(=O)c2ccc(OCc3nc4ccc(C)cc4[nH]3)cc2)cc(OC)c1OC`, for which the growth is 35.1% in the assay with T-47D breast; 45.4% in the assay on BT-549 breast; 49.1% in the assay with MDA-MB-435 melanoma; 40.7% in the assay on SW-620 colon; 38.2% in the assay with MCF7 breast; 21.2% in the assay on HCT-116 colon. Besides, the growth in the assay with HCC-2998 colon was 65.5%; in the assay with KM12 colon, 57%; with MDA-MB-468 breast it was 41.5%.

Consider `Cc1nc(Nc2ccccn2)sc1C1=NNC(c2ccccc2F)C1` (stereo not given), for which the growth was 33.5% in the assay on T-47D breast; 36.1% with BT-549 breast; -17.9% (active) in the assay on MDA-MB-435 melanoma; 32.1% with SW-620 colon; 20.1% in the assay on MCF7 breast; 34.3% in the assay on HCT-116 colon. In addition, the figures for the growth with HCC-2998 colon, with KM12 colon and in the assay on MDA-MB-468 breast were 95.7%, 23.4% and -13.7% (active), respectively.

For the molecule `c1n[nH]cc1-c1nc2ccc3cn[nH]c3c2c2c1CCCC2`, the growth in the assay on T-47D breast is 74.7%; in the assay with BT-549 breast it was 97.1%; in the assay on MDA-MB-435 melanoma, 94.8%; in the assay on SW-620 colon, 109%; in the assay on MCF7 breast it was 78.7%; with HCT-116 colon it was 89.5%. Moreover, the growth in the assay on HCC-2998 colon was 104%; in the assay with KM12 colon, 96.4%; in the assay on MDA-MB-468 breast, 78.5%.

In the case of `COc1ccc(N=Nc2c(N)nn3c(-c4ccc(OC)c(OC)c4)ccnc23)cc1`, the growth in the assay with T-47D breast is 62%; in the assay with BT-549 breast, 65.6%; in the assay with MDA-MB-435 melanoma it was 81.9%; with SW-620 colon it was 95.2%; with MCF7 breast, 84.9%; in the assay with HCT-116 colon, 72.5%. Also, the growth in the assay with HCC-2998 colon is -35.9% (active); in the assay with KM12 colon, 97.9%; in the assay on MDA-MB-468 breast, 80.2%.

For the molecule `CS(=O)(=O)Nc1cccc(-n2c(COc3ccc(OC(F)(F)F)cc3)nc3ccccc32)c1`, the growth was 62.2% and 85% in the assay with T-47D breast; 98% and 96.5% in the assay with BT-549 breast; 102% and 103% with MDA-MB-435 melanoma; 97.3% and 108% in the assay with SW-620 colon; 65.6% and 102% with MCF7 breast; 85.9% and 104% in the assay on HCT-116 colon. Besides, the growth was 114% and 113% with HCC-2998 colon; 91.9% and 101% in the assay on KM12 colon; 107% and 106% in the assay on MDA-MB-468 breast.
